According to article PMC9838217, “Structure of SALL4 zinc finger domain reveals link between AT-rich DNA binding and Okihiro syndrome”:
Substitutions are numbered along the chain they refer to.

Molecular target: T1, SALL4 ZFC4 WT (HT-SELEX) (Mus musculus, UniProt Q8BX22 870-940)
T1 sequence: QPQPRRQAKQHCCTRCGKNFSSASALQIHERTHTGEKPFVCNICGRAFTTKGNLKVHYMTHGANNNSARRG
Assay: HT-SELEX; high values mean tight binding
Conditions: protein: recombinant; vector His6-GST; dsDNA, one strand shown
Method in brief: (§1)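 Each canonical k-mer's binding signal is its read fraction expressed as fold change over the initial random library. Reads came from MiSeq sequencing, scanned for 6-mers, after up to 6 triplicate cycles in which purified recombinant mouse SALL4 zinc finger cluster 4 (residues 870–940, 1 µg) bound library DNA (1.5 µg first cycle, 200 ng later) in 100 µl of 10 mM Tris–HCl pH 7.5, 50 mM NaCl, poly(dI-dC), DTT for 10 min at room temperature. Complexes were then Ni2+ bead-captured, washed, PCR-amplified and reselected.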

Row | Sequence | binding signal [fold-change vs cycle 0]
1 | GGTATA | 1.3 ± 0.0598
2 | GCATTA | 1.15 ± 0.025
3 | AGAATA | 2.17 ± 0.0586
4 | GAACTA | 1.37 ± 0.088
5 | GGAATA | 1.41 ± 0.0746
6 | ATGATG | 1.43 ± 0.0727
7 | ATTCTC | 1.41 ± 0.062
8 | GAAGTA | 1.43 ± 0.0516
9 | GTGTTA | 1.31 ± 0.0667
10 | TCGTAA | 1.21 ± 0.0956
11 | ACCATA | 1.42 ± 0.0615
12 | ATACGA | 1.26 ± 0.0299
13 | ACGAAT | 1.18 ± 0.0691
14 | CAATAG | 1.21 ± 0.0269
15 | ACTATG | 1.34 ± 0.073
16 | CTCTTA | 1.46 ± 0.0534

Molecular target: T2, SALL4 ZFC4 R900W (HT-SELEX) (Mus musculus, UniProt Q8BX22 870-940, R900W)
T2 sequence: T1 sequence with R31W
Assay: HT-SELEX; high values mean tight binding
Conditions: protein: recombinant; vector His6-GST; dsDNA, one strand shown
Method in brief: as §1

Row | Sequence | binding signal [fold-change vs cycle 0]
17 | ACAAAC | 1.23 ± 0.0488
18 | ACTGAG | 1.01 ± 0.0326
19 | GAGAGA | 1.06 ± 0.0438
20 | AAACCT | 1.34 ± 0.0189
21 | AAATGG | 1.16 ± 0.0862
22 | CAAATG | 1.17 ± 0.0524
23 | AGGATG | 1.04 ± 0.0516
24 | CCAATA | 1.24 ± 0.0246
25 | CAGATA | 1.33 ± 0.0549
26 | ACCAAT | 1.33 ± 0.0357
27 | ATTTGG | 1.09 ± 0.0268
28 | AAAACT | 1.7 ± 0.107
29 | CATAGA | 1.37 ± 0.0567
30 | ATTGTG | 1.18 ± 0.0444
31 | GCTTTA | 1.09 ± 0.0574
32 | GGAAGA | 1.12 ± 0.0339
33 | TAAGAA | 2.2 ± 0.155
